Screening results (PubChem)
A selection: hits, their analogues and other compounds. The true share with any hit is near 3.5%.
FBW7 act – human FBW7 E3 ligase activation, primary screen; Q969H0; AlphaScreen FBW7–phospho-cyclin E peptide binding, activator screen; normalized activity (activation), % at 26.1 µM; 0.13% of 650,000 active; AID 1259310; in the data active = normalized activity above about 1.9%;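 also: purified mutant Fbw7 with reduced substrate affinity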
TEAD-YAP block – TEAD-YAP interaction inhibition. AID 1259422. inhibition, % at 9.12 µM. HEK-TIYL cells, TEAD-Gal4/YAP UAS-luciferase luminescence. 1.4% of 640,000 active; in the data active = inhibition above about 32%
GPR151 ag – activates the human receptor GPR151. PathHunter beta-arrestin GPR151 cells, luminescence. AID 1508602. 1% of 650,000 active. activation, % at 11.2 µM; in the data active = activation above about 4.9%
Target sequence (Q8TDV0 whole entry, looked up): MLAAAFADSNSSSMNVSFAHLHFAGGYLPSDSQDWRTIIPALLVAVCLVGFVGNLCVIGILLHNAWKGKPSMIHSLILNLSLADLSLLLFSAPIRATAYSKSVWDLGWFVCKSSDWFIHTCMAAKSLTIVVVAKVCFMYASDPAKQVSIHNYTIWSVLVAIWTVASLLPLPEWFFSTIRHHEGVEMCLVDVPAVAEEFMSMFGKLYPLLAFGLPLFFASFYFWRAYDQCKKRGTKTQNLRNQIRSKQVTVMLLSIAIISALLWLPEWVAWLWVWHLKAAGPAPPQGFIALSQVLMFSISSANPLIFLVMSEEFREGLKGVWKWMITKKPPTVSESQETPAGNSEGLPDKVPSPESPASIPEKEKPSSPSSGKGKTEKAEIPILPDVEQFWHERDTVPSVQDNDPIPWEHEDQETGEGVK
MITF inh – blocks human microphthalmia-associated transcription factor | O75030 | AlphaScreen MITF homodimerization, bead proximity signal | inhibition, % at 2.6 µM | 0.91% of 650,000 active | AID 1259374; in the data active = inhibition above about 50%
MITF inh conf – confirmation of human MITF inhibitors; 16% of 4,700 active; AlphaScreen MITF homodimerization, biotin/His-MITF beads; inhibition, % at 2.6 µM; shares compounds with MITF inh; AID 1259372;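 active = inhibition above a cutoff derived from the DMSO control wells, cut at about 28% in these data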;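 also: inhibitors lower the bead chemiluminescence by keeping MITF from dimerizing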
AS interf DR – AlphaScreen optical interference, dose response counter-screen | shares compounds with MITF inh | AlphaScreen optical interference counterscreen, cell-free | IC50, µM | 6% of 480 active | AID 1259373; call rule not given here
AlphaScreen intf2 – AlphaScreen optical interference, counter-screen; shares compounds with MITF inh; LysRS AlphaScreen counterscreen, signal interference, triplicate; inhibition, % at 2.6 µM; 7.6% of 4,700 active;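 active = inhibition above a cutoff derived from the DMSO control wells, cut at about 30% in these data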
Hits are given with their value; 0 = inactive; - = not tested or not shown.

SMILES	FBW7 act	TEAD-YAP block	GPR151 ag	MITF inh	MITF inh conf	AlphaScreen intf2	others
O=[N+]([O-])c1ccc(N2CCN(Cc3ccncc3)CC2)cc1	0	0	0	61	0	0
N#CC1=C(N)Oc2n[nH]c(-c3ccccc3)c2C1c1ccc([N+](=O)[O-])cc1Cl (configuration not stated)	0	0	0	0	-	-
CC1CCN(C(C)C(=O)NCc2ccco2)CC1 (configuration not stated)	0	0	0	80	0	0
Cc1cc(NC(=O)COC(=O)c2ccccc2OC(F)F)no1	0	0	0	0	-	-
CC(Sc1nnc(-c2ccc([N+](=O)[O-])cc2)o1)C(N)=O (configuration not stated)	0	0	0	69	0	0
Cc1cccc(NC(=O)c2ccc(COc3ccccc3Br)cc2)n1	0	0	0	69.5	0	0
CCc1ccc(NC(=O)C(=O)NCC(C)O)cc1 (configuration not stated)	0	0	0	0	-	-
CCc1ccc(OCC(=O)Nc2cc(C)ccn2)cc1	0	0	0	51	0	0
CC1CCCCN1Cc1nc2c(c(=O)n(C)c(=O)n2C)n1Cc1ccc(F)cc1 (configuration not stated)	0	0	0	0	-	-
Cc1ccc([N+](=O)[O-])c(OCCOCCN2CCN(Cc3ccccc3)CC2)c1	0	0	0	70	0	0
Cc1cccc(CN2CCN(Cc3ccccc3C(F)(F)F)CC2)c1	0	0	0	75.6	0	0
COc1ccc(C(F)(F)F)cc1N/C=C(\C#N)C(N)=S	0	0	0	0	-	-
O=C1/C(=C\c2ccco2)CC2CC1C/C(=C/c1ccco1)C2=O	0	0	0	51.8	0	0
CCn1nnc(NC(=O)c2ccccc2)n1	0	0	0	57.9	0	0
CCCC(=O)C1C(=O)CC(C)(C)C(C(=O)OC)C1=O (configuration not stated)	0	0	0	0	-	-
O=[N+]([O-])c1ccc(S(=O)(=O)N2CCN(Cc3ccc(Br)cc3)CC2)cc1	0	0	0	61.2	0	36.0
CCOc1ccc(C2C3(C#N)C(N)=NC4(OCCO4)C23C#N)cc1 (configuration not stated)	0	0	0	0	-	-
CCCCOCC(O)Cn1c(Cc2ccccc2)nc2ccccc21 (configuration not stated)	0	0	0	57.6	0	0
COc1cccc(CSc2nncn3c2cc2occc23)c1	0	0	0	0	-	-
O=C(CCCCCn1c(=S)[nH]c2ccsc2c1=O)NCCc1ccccc1	0	0	0	0	-	-
CCCNc1nc(NCC)nc2c1ncn2C1CCCCC1	0	0	0	69	0	0
CN(Cc1ccccc1)C1CCN(Cc2cccnc2)CC1	0	0	0	72	0	0
Cc1ccc(C(=O)NN(C)C)o1	0	0	0	91	0	0
Cc1cccn2c(CNC3CCCc4ccccc43)c(C(=O)N3CCOCC3)nc12 (configuration not stated)	0	0	0	0	-	-
Cc1ccc(S(=O)(=O)Nc2cc(Cl)c(O)c3ncccc23)cc1	0	0	0	0	-	-
SMILES	FBW7 act	TEAD-YAP block	GPR151 ag	MITF inh	MITF inh conf	AlphaScreen intf2	others
O=C(CCn1c(SCC(=O)OCc2ccccc2)nc2ccccc2c1=O)NC1CCCCC1	0	0	0	0	-	-
Cc1ccc(C2NS(=O)(=O)N=C2N)cc1 (configuration not stated)	0	0	0	52	0	0
Cc1ccc(-n2ncc(C#N)c2/N=C/N2CCN(C)CC2)cc1	0	0	0	55.7	0	0
CS(=O)(=O)N(CC(N)=O)c1ccc(Cl)cc1Cl	0	0	0	0	-	-
CCOc1cc(/C=N/n2cnnc2)ccc1OCCOc1ccc(Br)cc1	0	0	0	0	-	-
NC(=O)c1sc2nc3c(c(-c4ccco4)c2c1N)CC/C3=C\c1ccco1	0	0	0	117.1	110.4	89.6
O=[N+]([O-])c1ccc(N2CCN(Cc3cccnc3)CC2)cc1	0	0	0	59	0	0
CCOC(=O)c1c(NC(=O)CSc2nnc(CNC(=O)COc3ccc(Cl)cc3)n2-c2ccc(OCC)cc2)sc2c1CCC2	0	0	0	0	-	-
Fc1ccc(C2CC(c3ccc(Br)cc3)=NN2c2nc(-c3ccccc3)c3cc(Cl)ccc3n2)cc1 (configuration not stated)	0	0	0	0	-	-
CCCN1CCN(C(=O)CC2C(=O)NCCN2CC(c2ccccc2)c2ccccc2)CC1 (configuration not stated)	0	0	0	0	-	-
Cc1cccc(C(=O)N[C@H]2C[C@H]3C(=O)N[C@H]([C@H](C)O)C(=O)N3C2)c1	0	0	0	0	-	-
CCOC(=O)C(C)Oc1ccc2c(=O)c(Oc3ccc(OC)cc3)coc2c1 (configuration not stated)	0	0	0	0	-	-
O=C(c1ccccc1)N1CCN(Cc2cccc(Oc3ccccc3)c2)CC1	0	0	0	0	-	-
O=C(c1ccncc1)N1CCN(CC2CC=CCC2)CC1 (configuration not stated)	0	0	0	72.9	0	0
c1ccc(-c2ccccn2)nc1	0	0	0	0	-	-
Cc1ccc(S(=O)(=O)N2CCN(CCC#N)CC2)cc1	0	0	0	62	0	0
COc1ccc(OC)c(CN2CCN(Cc3ccc(SC)cc3)CC2)c1	0	0	0	76.0	0	0
CNc1nc2ccccn2c(=O)c1/C=C1\SC(=S)N(CC2CCCO2)C1=O (configuration not stated)	0	0	0	0	-	-
O=C(/C=C/c1ccco1)NCCCCNC(=O)/C=C/c1ccco1	0	0	0	57	71	0	AS interf DR=0
CSc1ccc(CN2CCN(Cc3ccncc3)CC2)cc1	0	0	0	60.5	0	0
CC1CCCC(N2CCN(Cc3ccc(F)cc3)CC2)C1 (configuration not stated)	0	0	0	74	0	0
COc1ccc(C(=O)N2CCN(C3CCCC(C)C3)CC2)cc1 (configuration not stated)	0	0	0	52	0	0
Cc1ccccc1CN1CCN(CC2CC3C=CC2C3)CC1 (configuration not stated)	0	0	0	76.6	0	0
CN(C)CCN(C(=O)c1c(F)cccc1F)c1nc2ccccc2s1	0	0	0	0	-	-
CCOC(=O)C1=C(c2ccccc2)N=c2s/c(=C\c3cccs3)c(=O)n2C1c1c(OC)ccc2ccccc12 (configuration not stated)	0	0	0	54.8	0	0
SMILES	FBW7 act	TEAD-YAP block	GPR151 ag	MITF inh	MITF inh conf	AlphaScreen intf2	others
O=C(NC1(C(F)(F)F)NC(=O)N(c2ccc(F)cc2)C1=O)c1ccc(F)cc1 (configuration not stated)	0	0	0	0	-	-
Cc1nc2c(C(=O)N3CCC4(CC3)OCCO4)cnn2c(C)c1Cc1ccccc1	0	0	0	0	-	-
COc1ccccc1-c1ccc(C=C(C(C)=O)C(C)=O)o1	0	0	0	0	-	-
C=CCc1cccc(Cl)c1OCCCN1CCNCC1	0	0	0	53.3	0	0
CCOC(=O)c1ccc(NC(=S)NNC(=O)c2ccccn2)cc1	0	0	0	116.3	113.6	100.2
O=C(NCCN1CCCC1)Nc1ccccc1C(F)(F)F	0	0	0	0	-	-
Fc1ccc(CN2CCC(N3CCN(c4ccccc4)CC3)CC2)cc1	0	0	0	53	0	0
CCCCCC(=O)NNC(=O)c1ccc(-c2ccccc2)cc1	0	0	0	76	0	0
